Holding throughout (test): yeast three-hybrid, YBZ-1, SC-Leu-His + 0.5 mM 3-AT, 4 days
Common to all, as to settings: tags: N-Gal4 AD-HA kept; label: inside an RPR1-promoter hybrid RNA with tandem MS2 sites; ssRNA

One assay has as its target PUM1 PUF domain R3-WFG (Homo sapiens, UniProt Q14671 828-1176, C935W;R936F;Q939G). In a few lines: (§1)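 Pumilio-1 PUF domain libraries, randomized (NNK) at the three base-contacting residues of each repeat, were co-expressed with matching RNA elements from a centromeric plasmid in strain YBZ-1 (LexA–MS2 coat fusion, HIS3 reporter). Transformants were plated on SC-Leu (input) and SC-Leu-His + 0.5 mM 3-AT (selection) for four days, and repeat regions were PCR-amplified and Illumina-sequenced. The interaction score is the log2 change in variant frequency from input to selection, with pseudocount 1 where absent.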

The next assay has as its target PUM1 PUF domain R5-DQE (Homo sapiens, UniProt Q14671 828-1176, C1007D;R1008Q;Q1011E). In a few lines: as §1
The target of the next assay is PUM1 PUF domain R8-VYR (Homo sapiens, UniProt Q14671 828-1176, N1122V;Q1126R). In a few lines: as §1
In another assay the target is PUM1 PUF domain R8-HFM (Homo sapiens, UniProt Q14671 828-1176, N1122H;Y1123F;Q1126M). In a few lines: as §1
The target of another assay is PUM1 PUF domain R5-KAR (Homo sapiens, UniProt Q14671 828-1176, C1007K;R1008A;Q1011R). In a few lines: as §1
The target of another assay is PUM1 PUF domain R5-EWF (Homo sapiens, UniProt Q14671 828-1176, C1007E;R1008W;Q1011F). In a few lines: as §1
Another assay deals with PUM1 PUF domain R5-KQS (Homo sapiens, UniProt Q14671 828-1176, C1007K;R1008Q;Q1011S). Put shortly:
as §1

The target in another assay is T1, PUM1 PUF domain R6-KWL (Homo sapiens, UniProt Q14671 828-1176, N1043K;Y1044W;Q1047L).
T1 sequence: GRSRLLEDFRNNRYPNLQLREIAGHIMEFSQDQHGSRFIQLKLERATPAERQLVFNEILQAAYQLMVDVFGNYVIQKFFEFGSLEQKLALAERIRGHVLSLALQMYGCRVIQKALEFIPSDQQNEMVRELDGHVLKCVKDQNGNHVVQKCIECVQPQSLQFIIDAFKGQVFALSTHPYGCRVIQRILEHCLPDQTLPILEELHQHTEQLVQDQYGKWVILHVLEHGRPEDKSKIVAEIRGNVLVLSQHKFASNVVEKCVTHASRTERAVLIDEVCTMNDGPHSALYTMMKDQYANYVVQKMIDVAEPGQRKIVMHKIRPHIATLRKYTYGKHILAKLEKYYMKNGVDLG
Put shortly:
as §1

The target of another assay is PUM1 PUF domain R7-DWE (Homo sapiens, UniProt Q14671 828-1176, S1079D;N1080W). Put shortly: as §1
The next assay has as its target PUM1 PUF domain R3-AFP (Homo sapiens, UniProt Q14671 828-1176, C935A;R936F;Q939P). In a few lines:
as §1

As to “GGCUAGAACUAGUGGAUCCCCCGGCGCCCGGCGGCUCGAGCCCGGGUAAGUGUAAUUAGUCUGCAUGCCGCCGGGCGCCAUGCCUGCAGGUCGACUCUAGAAAACAUG”, the binding signal in the assay with PUM1 PUF domain R3-WFG was 2.57 log2 enrichment (interaction score).
For the sequence “GGCUAGAACUAGUGGAUCCCCCGGCGCCCGGCGGCUCGAGCCCGGGUAAGUGUGAAUAGUCUGCAUGCCGCCGGGCGCCAUGCCUGCAGGUCGACUCUAGAAAACAUG”, in the assay with PUM1 PUF domain R5-DQE, the binding signal is 3.83 log2 enrichment (interaction score).
On to “GGCUAGAACUAGUGGAUCCCCCGGCGCCCGGCGGCUCGAGCCCGGGUAAGUGUAAGUAGUCUGCAUGCCGCCGGGCGCCAUGCCUGCAGGUCGACUCUAGAAAACAUG”, for which the binding signal with PUM1 PUF domain R3-WFG is 2.77 log2 enrichment (interaction score).
Take “GGCUAGAACUAGUGGAUCCCCCGGCGCCCGGCGGCUCGAGCCCGGGUAAGCGUAAAUAGUCUGCAUGCCGCCGGGCGCCAUGCCUGCAGGUCGACUCUAGAAAACAUG”: the binding signal was 5.17 log2 enrichment (interaction score) with PUM1 PUF domain R8-VYR and 2.95 log2 enrichment (interaction score) with PUM1 PUF domain R8-HFM.
For “GGCUAGAACUAGUGGAUCCCCCGGCGCCCGGCGGCUCGAGCCCGGGUAAGUGUUAAUAGUCUGCAUGCCGCCGGGCGCCAUGCCUGCAGGUCGACUCUAGAAAACAUG”, the binding signal with PUM1 PUF domain R5-KAR was 2.72 log2 enrichment (interaction score); in the assay with PUM1 PUF domain R5-EWF it was 3.15 log2 enrichment (interaction score).
As to “GGCUAGAACUAGUGGAUCCCCCGGCGCCCGGCGGCUCGAGCCCGGGUAAGUGUCAAUAGUCUGCAUGCCGCCGGGCGCCAUGCCUGCAGGUCGACUCUAGAAAACAUG”, the figures for the binding signal in the assay with PUM1 PUF domain R5-KAR and with PUM1 PUF domain R5-KQS were 4.29 log2 enrichment (interaction score) and 3.98 log2 enrichment (interaction score), respectively.
With “GGCUAGAACUAGUGGAUCCCCCGGCGCCCGGCGGCUCGAGCCCGGGUAAGUGUAAAUAGUCUGCAUGCCGCCGGGCGCCAUGCCUGCAGGUCGACUCUAGAAAACAUG”, the binding signal is 5.66 log2 enrichment (interaction score) with PUM1 PUF domain R6-KWL; 2.44 log2 enrichment (interaction score) in the assay with PUM1 PUF domain R7-DWE; 0.39 log2 enrichment (interaction score) in the assay with PUM1 PUF domain R5-KQS; 4.52 log2 enrichment (interaction score) with PUM1 PUF domain R8-VYR; 5.95 log2 enrichment (interaction score) with PUM1 PUF domain R3-AFP.

The values are drawn from PMC8384837, “Expanding the binding specificity for RNA recognition by a PUF domain”.
